Source: PubChem BioAssay (NCATS)
A number with no mark means an inactive call. How the calls were made is not given here.

Tested on: HIV-1 nucleocapsid protein NCp7 (binding to TG oligonucleotide)
Test: HIV Nucleocapsid (AID 346);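 further: potency is for inhibitors that block NC binding and lower polarization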
Conditions: HIV-1 NC / fluorescein-TGTGTGTG probe, fluorescence polarization
How it was run: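 Fluorescence polarization binding of 100 nM HIV-1 NC to 10 nM fluorescein-labelled TG4xF oligonucleotide. Buffer was Hepes pH 7.5 with 250mM NaCl, 1uM ZnCl2, TCEP and 2-mercaptoethanol. Compounds were incubated 1 hr at room temperature before the read.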
Potency means the concentration at half of the fitted maximal effect.

Row | SMILES | Potency
1 | COc1ccc(NC(=O)N2CCCC3(CCN(C(=O)c4cccc(F)c4)CC3)C2)cc1 | > 20 µM
2 | N#Cc1ccc(CN2CCC3(CC2)CCN(S(=O)(=O)c2ccccc2)CC3)cc1 | > 20 µM
3 | COCCn1c(=O)c(-c2ccc(OC)cc2)nc2cnc(Oc3ccc(OC)cc3)nc21 | > 20 µM
4 | COc1ccc(-n2c(=O)c(-c3ccc(Cl)cc3)nc3cnc(N(C)C)nc32)cc1 | > 20 µM
5 | Cc1noc(C)c1-c1nc(NC2CCNCC2)c2ccccc2n1 | > 20 µM
6 | CCNc1ncc2nc(-c3ccc(Cl)cc3)c(=O)n(CCC#N)c2n1 | > 20 µM
7 | COc1ccc(NC(=O)N2CC3(CCN(C(=O)c4ccc(OC)cc4)CC3)C2)cc1 | > 20 µM
8 | c1cncc(-c2cncnc2NCc2cccs2)c1 | > 20 µM
9 | COc1ncc2ncc(=O)n(C[C@H]3CCCO3)c2n1 | > 20 µM
10 | c1nc(N2CCNCC2)c2cc(-c3ccoc3)ccc2n1 | > 20 µM
11 | COC(=O)N1CCC[C@@]2(CCN(C(c3ccccc3)c3ccccc3)C2)C1 | > 20 µM
12 | COc1ccccc1-c1nc(NCCN2CCOCC2)c2ccccc2n1 | > 20 µM
13 | COc1cccc(-c2ccc3ncnc(NCc4cccnc4)c3c2)c1 | > 20 µM
14 | COc1ccccc1-c1cc(Nc2ccc(F)cc2)ncn1 | > 20 µM
15 | Cn1cc(-c2nc3cnc(Oc4ccccc4)nc3n(Cc3cccs3)c2=O)c2ccccc21 | > 20 µM
16 | N#Cc1cccc(-c2cncnc2-n2ccnc2)c1 | > 20 µM
17 | CN(C)Cc1ccccc1-c1ccc2ncnc(NCc3cccs3)c2c1 | > 20 µM
18 | CN(C)C(=O)c1ccc(-c2cc(Nc3ccccc3)ncn2)cc1 | > 20 µM
19 | O=C(c1cnccn1)N1CCC2(CCCN(c3ccccn3)C2)CC1 | > 20 µM
20 | COc1ccc(-n2c(=O)c(-c3cn(C)c4ccccc34)nc3cnc(OC)nc32)cc1 | > 20 µM

Row | SMILES | Potency
21 | O=C(c1ccco1)N1CCC2(CCCN(c3cccc(-c4ccccc4)c3)C2)CC1 | > 20 µM
22 | Cc1noc(C)c1-c1ccc2ncnc(NCc3cccs3)c2c1 | > 20 µM
23 | CN(Cc1ccco1)c1cc(-c2ccccc2C(F)(F)F)ncn1 | > 20 µM
24 | COc1ncc2nc(-c3cn(C)c4ccccc34)c(=O)n(C)c2n1 | > 20 µM
25 | Cc1noc(C)c1C(=O)N1CCC[C@@]2(CCN(C(=O)NC(C)C)C2)C1 | > 20 µM
26 | COc1ccc(-c2nc3cnc(N4CCOCC4)nc3n(Cc3cccs3)c2=O)cc1 | > 20 µM
27 | CN1CCN(c2ncc3nc(-c4cc(F)cc(F)c4)c(=O)n(Cc4cccs4)c3n2)CC1 | > 20 µM
28 | Cc1cnc(CNc2cc(-c3ccccc3Cl)ncn2)cn1 | > 20 µM
29 | CN(C)Cc1ccccc1-c1ccc2ncnc(N(C)Cc3ccco3)c2c1 | > 20 µM
30 | COc1ncc2nc(-c3ccccc3)c(=O)n(-c3ccccc3)c2n1 | > 20 µM
31 | CN1CCCC2(CCN(C(=O)c3cc(C(F)(F)F)cc(C(F)(F)F)c3)CC2)C1 | > 20 µM
32 | COc1ccccc1-c1nc(N2CCOCC2)c2ccccc2n1 | > 20 µM
33 | Cc1cccc(CNc2ncnc3ccc(-c4ccccc4CN(C)C)cc23)c1 | > 20 µM
34 | COCCn1c(=O)cnc2cnc(Nc3ccccc3)nc21 | > 4 µM
35 | Clc1ccccc1-c1nccc(NCc2cccs2)n1 | > 20 µM
36 | Cn1c(=O)c(-c2ccc(Cl)cc2)nc2cnc(Nc3ccccc3)nc21 | > 20 µM
37 | O=C(c1csnn1)N1CCC2(CC1)CN(c1ncccn1)C2 | > 20 µM
38 | COc1ccccc1CN1CCCC2(CCN(C(=O)c3ccco3)CC2)C1 | > 20 µM
39 | COCCNc1ncncc1-c1c(C)noc1C | > 20 µM
40 | COc1ccc(CNc2ncncc2-c2ccccc2OC)c(OC)c1 | > 20 µM
